In PubChem BioAssay:
Active and inactive are the calls of the source.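 How the source made its calls, unless noted: active means thallium flux through the channel raised or lowered by more than 3 SD from vehicle-only wells, actives on both sides; inactive means the rest.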

What was measured:
[1] = P. berghei load reduction in hepatocytes – cell-based, HepG2, luciferase luminescence, HepG2 viability, primary screen (AID 624349; in the data active means parasite load remaining mostly below about 12%, no sharp cut-off; inactive means mostly above about 10%;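 further: 100% = mean of DMSO negative control wells on the same plate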); details: P. berghei liver stage in HepG2, luciferase luminescence, concentration not given here; parasite load remaining: stronger effect = lower value; viability: measured here: HepG2 viability without parasites
[2] = signal quenchers or enhancers, Cy5 substrate/SSB – biochemical, NIH Clinical Collection, E. coli SSB, artefact control for HCV NS3 helicase inhibitor project (AID 743268; call rule not given here); details: Cy5-oligo bound E. coli SSB, fluorescence interference
[3] = tested on: Hepatitis C virus NS3 helicase; experiment: blockers of NS3h binding to DNA – biochemical, fluorescence polarization, NIH Clinical Collection, primary screen (AID 743270; call rule not given here); details: NS3 helicase binding to Cy5-dT15 DNA, stronger effect = higher value, concentration not given here
[4] = biological target: Single-stranded DNA-binding protein (Escherichia coli (strain K12)) (UniProt P0AGE0); experiment: SSB-ssDNA binding inhibitors – biochemical, fluorescence polarization, NIH Clinical Collection, counter-screen for HCV NS3 helicase inhibitor project (AID 743271; in the data active means inhibition above about 28%); details: E. coli SSB-DNA binding, stronger effect = higher value, concentration not given here
[5] = compounds distorting NS3 helicase fluorescence signal – biochemical, NIH Clinical Collection, artefact control for HCV NS3 helicase inhibitor project (AID 743272; call rule not given here;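 further: HCV NS3 helicase with a Cy5 labelled single stranded DNA probe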); details: fluorescence interference counterscreen, HCV NS3 helicase assay; stronger effect = lower value
[6] = modulation of C. elegans fzo-1 (AID 1259413; call rule not given here;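 further: fzo-1 mutant C. elegans worms in liquid wells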); details: C. elegans fzo-1 modulator screen, mean read-out; stronger effect = higher value
[7] = viability loss with induced miR-34 in A549 – imaging, A549 dox-inducible miR-34, nuclei and caspase counts, primary screen (AID 1347080;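 active means compounds whose cell count with miR-34 switched on is under 0.7 times the count with it off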); details: A549 miR-34 inducible, Hoechst nuclei count, 48 h
[8] = galactose survival enhancers in mitochondrial complex I cybrids – cell-based, galactose medium, ATP luminescence, primary screen (AID 1645843;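 active means z-score of at least 1.8 in each of two replicates, scored against plate mean and spread of sample wells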;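 further: positive z means more ATP and so rescue of galactose-driven cybrid death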); details: complex I mutant cybrid cells, 72 h, stronger effect = higher value
[9] = tested on: F380Y; experiment: BK channel mutant inhibitors and activators – cell-based, U2OS BacMam, thallium flux, beta subunits, selectivity assay, profiling panel (AID 1259406); details: U2OS BacMam BK variants, at 30 µM;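 further: initial slope of Thallos dye fluorescence rise after thallium is added; log ratio against the mean of 0.3% DMSO vehicle wells on the same plate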
[10] = tested on: F380Y/beta1; experiment: as above; details: U2OS BacMam BK variants, at 30 µM
[11] = tested on: F380Y/beta2Delta; experiment: as above; details: U2OS BacMam BK variants, at 30 µM
[12] = tested on: F380Y/beta4; experiment: as above; details: U2OS BacMam BK variants, at 30 µM
[13] = biological target: Calcium-activated potassium channel subunit alpha-1 (Homo sapiens) + Leucine-rich repeat-containing protein 26 (Homo sapiens) (UniProt Q12791+Q2I0M4); experiment: as above; details: U2OS BacMam BK variants, F380Y/Slo1WT/gamma1, at 30 µM
[14] = tested on: R275C; experiment: as above; details: U2OS BacMam BK variants, at 30 µM
[15] = tested on: R275C/beta1; experiment: as above; details: U2OS BacMam BK variants, at 30 µM
[16] = tested on: R275C/beta2Delta; experiment: as above; details: U2OS BacMam BK variants, at 30 µM
[17] = tested on: R275C/beta4; experiment: as above; details: U2OS BacMam BK variants, at 30 µM
[18] = tested on: R275C/Slo1WT/beta2; experiment: as above; details: U2OS BacMam BK variants, at 30 µM
[19] = tested on: Neuropilin-2 / VEGF-C interaction (human); experiment: small molecules blocking Neuropilin-2/VEGF-C interaction – biochemical, microplate binding format, z-score (AID 743281; call rule not given here); details: microplate NRP2/VEGF-C binding assay; stronger effect = lower value
[20] = stronger effect = lower value, cell number ratio, induced over uninduced
[21] = measured here: relative caspase fold change +Dox/-Dox
[22] = measured here: total cells with miR-34 induction, stronger effect = lower value
[23] = measured here: total cells without miR-34 induction

Sequence of Calcium-activated potassium channel subunit alpha-1 (Homo sapiens) + Leucine-rich repeat-containing protein 26 (Homo sapiens) (Q2I0M4 whole entry, looked up, one chain of several): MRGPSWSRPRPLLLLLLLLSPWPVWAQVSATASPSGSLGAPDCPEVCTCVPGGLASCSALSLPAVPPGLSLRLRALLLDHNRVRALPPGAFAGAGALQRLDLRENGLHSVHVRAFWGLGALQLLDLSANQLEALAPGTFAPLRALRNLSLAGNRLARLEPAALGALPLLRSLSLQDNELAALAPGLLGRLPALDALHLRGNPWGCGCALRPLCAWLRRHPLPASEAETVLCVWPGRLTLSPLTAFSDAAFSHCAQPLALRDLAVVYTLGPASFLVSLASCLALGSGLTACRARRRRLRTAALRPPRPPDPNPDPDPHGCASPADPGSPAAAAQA

CC1c2cccc(O)c2C(O)=C2C(=O)C3(O)C(O)=C(C(N)=O)C(=O)C(N(C)C)C3C(O)C21 (stereo not given)
2090: cell count [7, 22]
132%: viability [1]
inactive: parasite load remaining [1] 45.4% | fluorescence ratio [2] 1.05 | inhibition [3] -13.2% | inhibition [4] -2.76% | fluorescence ratio [5] 1 | mean signal [6] 241 | fold change [7, 20] 1.04 | z-score [8] -1.48 | log fold change Tl+ flux [9] 0.0135 | log fold change Tl+ flux [11] -0.0466 | log fold change Tl+ flux [12] -0.028 | log fold change Tl+ flux [13] -0.0167 | log fold change Tl+ flux [14] -0.0534 | log fold change Tl+ flux [15] -0.0443 | log fold change Tl+ flux [16] -0.0148 | log fold change Tl+ flux [17] -0.108 | log fold change Tl+ flux [18] -0.0846
active: log fold change Tl+ flux [10] -0.12
1.1: fold change [7, 21]
2010: cell count [7, 23]

Cc1nnc(SCC2=C(C(=O)O)N3C(=O)C(NC(=O)Cn4cnnn4)C3SC2)s1 (stereo not given)
1.36: fold change [7, 21]
110%: viability [1]
10800: cell count [7, 23]
10000: cell count [7, 22]
inactive: parasite load remaining [1] 65.6% | mean signal [6] 235 | fold change [7, 20] 0.923 | z-score [8] -0.49 | log fold change Tl+ flux [9] -0.00444 | log fold change Tl+ flux [10] -0.0723 | log fold change Tl+ flux [11] 0.025 | log fold change Tl+ flux [12] 0.028 | log fold change Tl+ flux [13] 0.00509 | log fold change Tl+ flux [14] 0.00777 | log fold change Tl+ flux [15] 0.00195 | log fold change Tl+ flux [16] 0.0237 | log fold change Tl+ flux [17] -0.0318 | log fold change Tl+ flux [18] 0.0155

CCCCC(=O)OC1(C(=O)CO)CCC2C3CCC4=CC(=O)CCC4(C)C3C(O)CC21C (stereo not given)
inactive: parasite load remaining [1] 89.7% | fluorescence ratio [2] 1.04 | inhibition [3] -5.91% | inhibition [4] -5.05% | fluorescence ratio [5] 1.01 | mean signal [6] 256 | fold change [7, 20] 0.983 | z-score [8] 0.245 | log fold change Tl+ flux [14] 0.0146 | log fold change Tl+ flux [18] -0.00582
6880: cell count [7, 22]
active: log fold change Tl+ flux [9] -0.858 | log fold change Tl+ flux [10] -0.315 | log fold change Tl+ flux [11] -0.396 | log fold change Tl+ flux [12] -0.379 | log fold change Tl+ flux [13] -0.495 | log fold change Tl+ flux [15] 0.44 | log fold change Tl+ flux [16] 0.266 | log fold change Tl+ flux [17] 0.327
2.66: fold change [7, 21]
100%: viability [1]
7000: cell count [7, 23]

COc1cc(C[C@@H](CO)[C@H](CO)Cc2ccc(O)c(OC)c2)ccc1O
77.7%: viability [1]
inactive: parasite load remaining [1] 74.6% | fluorescence ratio [2] 0.93 | inhibition [3] -1.09% | inhibition [4] 3.54% | fluorescence ratio [5] 0.88 | z-score [19] 0.125 | mean signal [6] 248 | log fold change Tl+ flux [9] 0.00354 | log fold change Tl+ flux [10] 0.0295 | log fold change Tl+ flux [11] 0.0145 | log fold change Tl+ flux [12] 0.00227 | log fold change Tl+ flux [13] 0.0262 | log fold change Tl+ flux [14] -0.00612 | log fold change Tl+ flux [15] -0.00624 | log fold change Tl+ flux [16] -0.0204 | log fold change Tl+ flux [17] -0.0506 | log fold change Tl+ flux [18] 0.0317
